Measured values taken from PubChem BioAssay (NCI).
Compounds without any hit were thinned out: in the full panel of roughly 83,000, 20% have a hit.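 For each line, cells grew in 96-well plates with the test compound present at a single concentration for 48 hours.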 A number with no mark means an inactive call. Active and inactive are the calls of the source. How the source made its calls: active means growth percent below 10; inactive means the rest.

What was measured:
Experiment in all cases: NCI-60 one-dose screen, 48 h (100 = growth as untreated, 0 = no growth, -100 = all killed)
Conditions in all cases: 10 µM
K-562 leukemia = system: K-562 leukemia
MALME-3M melanoma = system: MALME-3M melanoma
MDA-MB-231 breast = system: MDA-MB-231 breast
RXF 393 renal = system: RXF 393 renal
SF-268 CNS = system: SF-268 CNS
SF-295 CNS = system: SF-295 CNS
SF-539 CNS = system: SF-539 CNS
UACC-257 melanoma = system: UACC-257 melanoma
M14 melanoma = system: M14 melanoma
HCT-15 colon = system: HCT-15 colon

Row | Compound | growth (K-562 leukemia) | growth (MALME-3M melanoma) | growth (MDA-MB-231 breast) | growth (RXF 393 renal) | growth (SF-268 CNS) | growth (SF-295 CNS) | growth (SF-539 CNS) | growth (UACC-257 melanoma) | growth (M14 melanoma) | growth (HCT-15 colon)
1 | O=C(Nc1cccc(-n2cc(-c3ccncc3)c(-c3cc(O)cc(Cl)c3)n2)c1)Nc1ccc(Cl)c(C(F)(F)F)c1 | 5.24% (active) | -24.9% (active) | -47.3% (active) | -49.5% (active) | 42.1% | 14.3% | 32.6% | -40% (active) | -16.8% (active) | 5.79% (active)
2 | CCOC(=O)C1CCc2c(ccc3ccccc23)N1CCC#N (stereo not given) | 55.5% | 80.2% | 91.5% | 89% | 113% | 88% | 110% | 104% | 93.3% | 91.9%
3 | Cn1c(N)c(N=Nc2ccc(S(=O)(=O)Nc3nccs3)cc2)c(=O)n(C)c1=O | 90.2% | 86.8% | 111% | 130% | 103% | 91% | 98.3% | 95.6% | 101% | 110%
4 | COc1ccc(-c2nn(-c3cccc(NC(=O)c4cccc(C(F)(F)F)c4)c3)cc2-c2ccncc2)cc1Cl | 14.8% | 12.6% | 9.03% (active) | 19.4% | 37.5% | -10.7% (active) | -39.6% (active) | 25.5% | 7.66% (active) | 26.9%
5 | COc1cc(CNCCCCCCN2C(=O)c3cccc4cccc(c34)C2=O)ccc1O | 35.3% | 36.3% | 81.5% | 52% | 88.7% | 69% | 85.3% | 89.4% | 78.2% | 74.7%
6 | Cc1cc2c(C)c3cc(C)c(N)cc3nc2cc1N | 1.18% (active) | -3.24% (active) | 20.3% | 16.3% | 15.2% | 39.5% | 19.4% | 18.9% | 9.16% (active) | 24.8%
7 | NC(=S)N=Nc1c(O)c2ccccc2c2ccccc12 | 42.2% | 60.5% | 76.7% | 99.4% | 56.7% | 82.7% | 16.1% | -61.3% (active) | -68.6% (active) | 23.3%
8 | O=C(O)CC(Cl)C(Cl)CC(=O)O (stereo not given) | 103% | 90.7% | 117% | 127% | 105% | 92.7% | 99.3% | 92.2% | 102% | 99.2%
9 | N=C(N)c1ccc(-c2ccc(-c3cccs3)o2)cc1 | -13.1% (active) | -72.4% (active) | 0.444% (active) | 39% | 61.6% | -52.3% (active) | 77.9% | -47.3% (active) | -27.4% (active) | -10.2% (active)
10 | COc1cc(-c2cc(-c3cc4c([nH]c5ccccc54)c(-c4cc(OC)c(OC)c(OC)c4)n3)cc(-c3ccccc3)n2)cc(OC)c1OC | 16.7% | 58.3% | 45.6% | 72.6% | 78.7% | 26.8% | 66% | 89% | 50.9% | 51.6%
11 | Cn1c([N+](=O)[O-])cnc1/C=C1\Oc2cc(Cl)ccc2C1=O | 35.8% | -56.7% (active) | -27.7% (active) | -66.8% (active) | -37.4% (active) | 38.5% | 28% | -42% (active) | -34.7% (active) | 3.55% (active)
12 | COc1cc(-c2cc(/C=C3\C(=O)Nc4ccccc43)[nH]n2)cc(OC)c1OC | 31.7% | 1.21% (active) | 49.9% | 79.3% | 74.8% | 70.6% | 67.8% | 23% | 32.8% | 36.9%
13 | CSc1nc(=O)n(Cc2ccc(Cl)cc2)c(=O)[nH]1 | 96.1% | 105% | 104% | 115% | 102% | 146% | 101% | 102% | 106% | 103%
14 | O=C(Nc1ccc(Cl)c([N+](=O)[O-])c1)Nc1nc2ccccc2s1 | 74.9% | 67.6% | 86.2% | 113% | 106% | 71% | 83.6% | 91.8% | 88.7% | 92.3%
15 | COc1cc(/C=C\c2cc(OC)c(OC)c(OC)c2)cc(NS(=O)(=O)c2ccc(Cl)cc2)c1OC | 11.2% | 71.9% | 24% | -4.53% (active) | 39.7% | 10.9% | -23.9% (active) | 45.2% | 18.8% | 20%
16 | O=C1/C(=C\c2ccc(Cl)cc2)CN(C(=O)c2ccccc2)C/C1=C\c1ccc(Cl)cc1 | 4.94% (active) | 64.8% | 25% | -22.5% (active) | 26.9% | 1.64% (active) | 61.4% | 67.5% | 2.03% (active) | 10.4%
17 | CC1CN(Cc2ccccc2)C(=O)NC1=O (stereo not given) | 108% | 106% | 107% | 124% | 103% | 126% | 107% | 102% | 111% | 112%
18 | O=C(CCCCCCC(=O)Nc1cccnc1)NO | 5.89% (active) | -23.1% (active) | 66.4% | 17.6% | 41.5% | 73.6% | 50% | 78.4% | 29.6% | 93.1%
19 | COc1ccc(OC)c(/C=C/c2nnc(Nc3ccc(Cl)cc3)o2)c1 | 80.6% | 41.5% | 70.9% | 56.3% | 76.5% | 46.9% | 90% | 100% | 77.9% | 98.3%
20 | N#Cc1ncc(Br)c(NC2CCCCCC2)n1 | 97.1% | 145% | 98% | 95.2% | 111% | 93.4% | 99.5% | 95% | 114% | 92.3%
21 | c1ccc(CSc2nnc3c4c5c(sc4nc(-c4cccnc4)n23)CCCCCC5)cc1 | 21.7% | 16.2% | 71.4% | 83.3% | 57% | 45.1% | 79.7% | 35% | 45% | 94.2%
22 | CC/C(=C(/c1ccc(OCCN(C)C)cc1)c1ccc(OC(=O)CCCCC(=O)c2c(C)[nH]c(/C=C3\N=C(c4ccc[nH]4)C=C3OC)c2C)cc1)c1ccccc1 | 7.12% (active) | 39.5% | -17.5% (active) | 37.2% | 51.5% | 72.6% | 78.6% | 90.1% | -1.63% (active) | 27.1%
23 | N#CCCN1C/C(=C/c2ccccc2)C(=O)/C(=C/c2ccccc2)C1 | 2.2% (active) | -28.7% (active) | 13.9% | 50.3% | 24.7% | 26.3% | 76.1% | 56.2% | -9.82% (active) | -56.4% (active)
24 | O=C(C[P+](c1ccccc1)(c1ccccc1)c1ccccc1)C[P+](c1ccccc1)(c1ccccc1)c1ccccc1 | -34.2% (active) | -86.5% (active) | -71.3% (active) | -70.2% (active) | -86.3% (active) | -72.4% (active) | -98.2% (active) | -82.3% (active) | -75.4% (active) | -77.6% (active)
25 | O=[N+]([O-])c1ccc(N/N=C/c2cccc3ccccc23)nc1 | 85.4% | 168% | 101% | 112% | 121% | 126% | 102% | 102% | 104% | 91.1%
26 | COC(=O)C(C(C[N+](=O)[O-])c1ccccc1)=P(c1ccccc1)(c1ccccc1)c1ccccc1 (stereo not given) | 53.4% | 96% | 108% | 85.9% | 96.1% | 91.6% | 99.2% | 91.5% | 76.3% | 88.9%
27 | COc1cc(Nc2ncnc(Nc3ccc4c(n3)NC(=O)C(C)(C)O4)n2)cc(OC)c1OC | 34.6% | 28.2% | 3.82% (active) | -86.6% (active) | -21% (active) | 19.6% | -59.3% (active) | 30.2% | 40% | 22.9%
28 | O=C1/C(=C\c2ccc(Br)cc2)CN(C(=O)c2ccccc2F)C/C1=C\c1ccc(Br)cc1 | 1.26% (active) | -2.95% (active) | -4.72% (active) | -76.6% (active) | 4.14% (active) | -19.9% (active) | 3.38% (active) | 30.6% | -47.8% (active) | 5.63% (active)
